Assay results reported in the supplement of paper PMC12024424.
Where a name gives a salt, the structure may show the parent alone.

Tested on: Staphylococcus aureus Sa2 (MRSA, cystic fibrosis isolate)
Experiment: growth reduction vs untreated control (OD550); higher = stronger antibacterial activity
Conditions: 0.1 mM; 24 h
Method: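 Single-dose screen of the MedChem Express Drug Repurposing Library (0.1 mM, 1% DMSO) against planktonic MRSA S. aureus Sa2 (CF isolate) in TSB in 96-well plates, 37 °C aerobic, 24 h. Assays were run in triplicate and repeated twice.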

Compound | growth reduction
Cc1cc2c(C(C)C)c(O)c(O)c(C=O)c2c(O)c1-c1c(C)cc2c(C(C)C)c(O)c(O)c(C=O)c2c1O [Gossypol (acetic acid)] | 99.3%
C[S+]([O-])CCCCN=C=S (stereo not drawn) [Sulforaphane] | 97.9%
O=C(O)c1nn(Cc2ccc(Cl)cc2Cl)c2ccccc12 [Lonidamine] | 90.9%
CCNC1=Nc2ccc(Cl)cc2C(C)(c2ccccc2)O1 (stereo not drawn) [Etifoxine] | 100%
CC[C@H](C)C1O[C@]2(C=C[C@@H]1C)C[C@@H]1C[C@@H](C/C=C(\C)[C@@H](O[C@H]3C[C@H](OC)[C@@H](O[C@H]4C[C@H](OC)[C@H](NC)[C@H](C)O4)[C@H](C)O3)[C@@H](C)/C=C/C=C3\CO[C@@H]4[C@H](O)C(C)=C[C@@H](C(=O)O1)[C@]34O)O2 (stereo partly drawn) [Emamectin (Benzoate)] | 98%
Cc1cc2c(C(C)C)c(O)c(O)c(C=O)c2c(O)c1-c1c(C)cc2c(C(C)C)c(O)c(O)c(C=O)c2c1O [(R)-(-)-Gossypol acetic acid] | 96%
c1ccc2c(c1)Sc1ccccc1N2CC1CN2CCC1CC2 (stereo not drawn) [Mequitazine] | 99.3%
O=c1c2ccccc2[se]n1-c1ccccc1 [Ebselen] | 99.8%
Cc1cc2c(C(C)C)c(O)c(O)c(C=O)c2c(O)c1-c1c(C)cc2c(C(C)C)c(O)c(O)c(C=O)c2c1O [Gossypol] | 98.4%
O=C(CNC(=O)c1ccc(C2=NOC(c3cc(Cl)cc(C(F)(F)F)c3)(C(F)(F)F)C2)c2ccccc12)NCC(F)(F)F (stereo not drawn) [Afoxolaner] | 100%
O=c1[nH]c2ccccc2n1C1CCN(CCCC(c2ccc(F)cc2)c2ccc(F)cc2)CC1 [Pimozide] | 100%
COc1cccc2c1cc([N+](=O)[O-])c1c(C(=O)O)cc3c(c12)OCO3 [Aristolochic acid A] | 95.3%
Fc1ccc(C(OCCN2CCN(CCCc3ccccc3)CC2)c2ccc(F)cc2)cc1 [Vanoxerine (dihydrochloride)] | 100%
